{"source": "PubChem BioAssay", "note": "Records with an inconclusive call do not appear. Activity calls are given as the source filed them. Cut-off not given; nearly all actives show AC50 up to about 30 µM."}
{"test": "viability loss in pontine glioma line – cell-based, SU-DIPG-IV, MIPE4.0, CellTiter-Glo, qHTS, dose response (AID 1347063);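 further: compound exposure lasted 48 hours before the viability readout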", "settings": "CellTiter-Glo ATP luminescence"}
{"compound": "CN(N=O)C(=O)N[C@H]1C(O)OC(CO)[C@@H](O)[C@@H]1O", "note": "(stereo partly drawn)", "outcome": "inactive"}
{"compound": "O=C(O)c1cc(O)c2c(c1)C(=O)c1cccc(O)c1C2=O", "outcome": "inactive"}
{"compound": "Cc1nc2c([nH]1)CCN(C(=O)c1ccc(NC(=O)c3ccccc3-c3ccccc3)cc1)c1ccccc1-2", "outcome": "inactive"}
{"compound": "C=C1/C(=C\\C=C2/CCC[C@]3(C)[C@@H]([C@H](C)/C=C/[C@H](C)C(C)C)CC[C@@H]23)C[C@@H](O)C[C@@H]1O", "AC50": "5.9 µM (active)"}
{"compound": "CCC(CC)[C@H](NC(C)=O)[C@@H]1[C@H](O)[C@@H](C(=O)O)C[C@H]1N=C(N)N", "outcome": "inactive"}
{"compound": "CN(C)c1nc(Cc2ccc(NC(=O)c3ccc(C(F)(F)F)cc3)cc2)nc(N(C)C)c1CC(=O)O", "outcome": "inactive"}
{"compound": "Nc1ccn([C@H]2CS[C@@H](CO)O2)c(=O)n1", "outcome": "inactive"}
{"compound": "C1=C/COCc2cc(ccc2OCCN2CCCC2)Nc2nccc(n2)-c2cccc(c2)OCC/1", "AC50": "2.35 µM (active)"}
{"compound": "COc1ccc(CC2SC(=O)NC2=O)cc1C(=O)NCc1ccc(C(F)(F)F)cc1", "note": "(stereo not drawn)", "outcome": "inactive"}
{"compound": "Cc1cc(-c2nnc3n2CCCCC3)c(C)n1-c1ccccc1", "outcome": "inactive"}
{"compound": "CN1[C@@H]2CC(OC(=O)[C@@H](CO)c3ccccc3)C[C@H]1[C@H]1O[C@H]12", "note": "(stereo partly drawn)", "outcome": "inactive"}
{"compound": "CC(C)C(=O)Oc1ccc(CO)cc1[C@H](CCN(C(C)C)C(C)C)c1ccccc1", "outcome": "inactive"}
{"compound": "C/C(=C\\C(=O)Nc1ccccc1C(=O)O)c1ccc2ccccc2c1", "outcome": "inactive"}
{"compound": "CCC[C@H]1C[C@H](C(=O)N[C@@H]([C@@H]2O[C@@H](SC)[C@@H](O)[C@@H](O)[C@H]2O)[C@H](C)Cl)N(C)C1", "outcome": "inactive"}
{"compound": "CC[C@H]1OC(=O)[C@H](C)[C@@H](O[C@H]2C[C@@](C)(OC)[C@@H](O)[C@H](C)O2)[C@H](C)[C@@H](O[C@@H]2O[C@@H](C)C[C@H](N(C)C)[C@H]2O)[C@](C)(O)C[C@@H](C)C(=O)[C@H](C)[C@@H](O)[C@]1(C)O", "outcome": "inactive"}
{"compound": "Nc1n[nH]c2nnc(-c3c(-c4ccccc4)nn4ccccc34)cc12", "AC50": "0.209 µM (active)"}
{"compound": "O=C(O)C1=NC(C(=O)O)CC(/C=C/N2c3cc(O)c(OC4OC(CO)C(O)C(O)C4O)cc3CC2C(=O)O)=C1", "note": "(stereo not drawn)", "outcome": "inactive"}
{"compound": "CN[C@H]1[C@H](O[C@@H]2[C@H](O[C@@H]3[C@@H](O)[C@@H](O)[C@@H](N=C(N)N)[C@@H](O)[C@H]3N=C(N)N)O[C@H](C)[C@@]2(O)C=O)O[C@@H](CO)[C@@H](O)[C@H]1O", "outcome": "inactive"}
{"compound": "CCCCCNC(=O)N1CCC(CN(Cc2ccc(Cl)cc2)Cc2ccc([N+](=O)[O-])s2)C1", "note": "(stereo not drawn)", "AC50": "23.5 µM (active)"}
{"compound": "CNc1ccc(C(=O)Oc2cc(ON[N+](=O)N(C)C)c([N+](=O)[O-])cc2C#N)cc1", "outcome": "inactive"}
{"compound": "CC(C)(C)OC(=O)N[C@H]1CCCCC/C=C\\[C@@H]2C[C@@]2(C(=O)NS(=O)(=O)C2CC2)NC(=O)[C@@H]2C[C@@H](OC(=O)N3Cc4cccc(F)c4C3)CN2C1=O", "outcome": "inactive"}
{"compound": "CC(=O)N1CCN(c2ccc(OCc3nn(C)c(C)c3-c3cccc4c(CCCOc5cccc6ccccc56)c(C(=O)O)n(Cc5cccnc5)c34)cc2)CC1", "AC50": "1.66 µM (active)"}
{"compound": "O=C(NNC(=O)c1ccc(CNS(=O)(=O)c2ccc(F)c(Cl)c2)cc1)c1ccccc1", "outcome": "inactive"}
{"compound": "CC1COC2(CCN(c3nc(=O)c4cc(C(F)(F)F)cc([N+](=O)[O-])c4s3)CC2)O1", "note": "(stereo not drawn)", "outcome": "inactive"}
{"compound": "Cc1nnc(C(C)C)n1C1C[C@H]2CC[C@@H](C1)N2CC[C@H](NC(=O)C1CCC(F)(F)CC1)c1ccccc1", "note": "(stereo partly drawn)", "outcome": "inactive"}
{"compound": "C=C1C[C@@]2(O)O[C@@]3(C[C@H]2C(C)C)[C@@H](C)CC[C@@H]13", "outcome": "inactive"}
{"compound": "CCCCCCCCCCCCCC(=O)N[C@H](CO)[C@H](O)c1ccc([N+](=O)[O-])cc1", "AC50": "4.69 µM (active)"}
{"compound": "C[C@H](NCc1ccc2c(c1)nc(NC(=O)c1ccc(-c3cn[nH]c3)s1)n2CCc1ccccc1)C(C)(C)C", "AC50": "1.32 µM (active)"}
{"compound": "C[C@H](NCc1ccc(OCc2cccc(F)c2)cc1)C(N)=O", "AC50": "9.35 µM (active)"}
{"compound": "CO/N=C(/C(=O)N[C@@H]1C(=O)N2C(C(=O)O)=C(Cn3ccc(=N)n3CCO)CS[C@H]12)c1csc(N)n1", "outcome": "inactive"}
{"compound": "C[C@]12CC[C@H](O)CC1=CCC1C2CC[C@]2(C)C(n3cnc4ccccc43)=CCC12", "note": "(stereo partly drawn)", "outcome": "inactive"}
{"compound": "c1nc2nc(Nc3ccc(N4CCOCC4)cc3)nc(NC3CCCCC3)c2[nH]1", "AC50": "14.8 µM (active)"}
{"compound": "Cc1ccnc(NS(=O)(=O)c2ccc(NC(=O)Nc3ccc(S(=O)(=O)Nc4nccc(C)n4)cc3)cc2)n1", "AC50": "14.8 µM (active)"}
